The text below walks through data of PubChem BioAssay AID1210 (NMMLSC, 2008).

As usually defined, the inhibition is the change of the read-out against control, counted positive when it falls.

The target in this assay is Estrogen receptor beta (Homo sapiens) (UniProt Q92731). Description: displacement of fluorescent estrogen from ERbeta – cell-based, Cos7 ERbeta-GFP, flow cytometry, primary screen (AID 1210).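 Note: 0% = DMSO vehicle wells and 100% = complete loss of labeled estradiol signal.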 The note with it: fluorescent estrogen binding, stronger effect = higher value. (In general: Flow cytometry measures light scatter and fluorescence of single cells or particles in a stream.)
Estrogen receptor beta (Homo sapiens), sequence (Q92731 whole entry, looked up): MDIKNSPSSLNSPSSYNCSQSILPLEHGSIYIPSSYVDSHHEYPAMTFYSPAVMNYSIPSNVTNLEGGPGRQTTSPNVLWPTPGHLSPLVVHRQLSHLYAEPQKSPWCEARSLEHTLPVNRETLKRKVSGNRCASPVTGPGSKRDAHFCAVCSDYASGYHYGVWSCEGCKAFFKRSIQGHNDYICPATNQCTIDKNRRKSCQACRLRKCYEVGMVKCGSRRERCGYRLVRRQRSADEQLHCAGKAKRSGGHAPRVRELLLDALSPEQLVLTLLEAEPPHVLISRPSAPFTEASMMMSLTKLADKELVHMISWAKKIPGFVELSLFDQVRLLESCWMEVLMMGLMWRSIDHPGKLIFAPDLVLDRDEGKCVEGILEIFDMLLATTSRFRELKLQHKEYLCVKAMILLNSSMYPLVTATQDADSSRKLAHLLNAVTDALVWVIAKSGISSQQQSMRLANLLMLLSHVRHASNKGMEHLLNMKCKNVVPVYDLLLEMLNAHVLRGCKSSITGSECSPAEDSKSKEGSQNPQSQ
[1] abbreviates: ligand binding inhibition, at 0.1 µM.

Each structure is given as a SMILES string. Activity calls are given as the source filed them.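 Rule for the calls: active = blocks over 70% of labeled estradiol binding at 10 µM, or over a set limit at 100 nM; inactive = the rest.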

As to `Cc1ccc(-c2nn(-c3ccccc3)cc2CSC(=N)N)cc1`, the inhibition reads like this: (at 10 µM) 38% (inactive); under setting [1], 33%.
On the same counts, the results for `COC(=O)C1=C(O)/C(=C\c2ccc(CNC(=O)C(=O)Nc3ccc(C)c(C)c3)o2)N=C1C` are 42% (inactive) and 20%.
On the same counts, the results for `O=C(NCCN1CCOCC1)c1cnn2c(-c3ccccc3)cc(-c3ccccc3)nc12` are 47% (inactive) and 21%.
On the same counts, the results for `CCn1c(SCC(=O)Nc2cccc(F)c2)nnc1-c1cc2cc(Br)ccc2o1` are 39% (inactive) and 12%.
For `O=C1NCCCC2c3cc(O)c4ccccc4c3OC12N1CCCCC1` (configuration not stated), the inhibition runs as follows: (at 10 µM) 56% (inactive); under setting [1], 27%.
On the same counts, the results for `COc1ccc2[nH]c3nc(SCc4nnc(-c5ccc(C)cc5)o4)nnc3c2c1` are 49% (inactive) and 18%.
Take `Nc1ccc(-c2nc3c(Cl)c(N)ccc3[nH]2)cc1`: the inhibition was 66% (inactive) (at 10 µM) and 32% under setting [1].
As for `Cc1[nH]c2ccc(-c3nnc(SCC(=O)c4ccccc4F)o3)cc2c1C`, the inhibition is 18% (inactive) (at 10 µM) and 28% under setting [1].
On the same counts, the results for `COc1ccc(Cl)cc1NC(=O)c1ocnc1C` are 50% (inactive) and 3%.
On the same counts, the results for `COc1ccc(-c2nnc(-c3cc4c(ccc5ccccc54)oc3=O)o2)cc1` are 33% (inactive) and 6%.
On to `Nc1ccc(-c2nc3ccc(C(=O)O)cc3s2)cc1`, for which the inhibition (at 10 µM) was 65% (inactive) and the inhibition under setting [1] was 10%.
For the compound `COc1ccccc1/C=c1\sc2nc(-c3ccco3)nn2c1=O`, the inhibition by setting is: (at 10 µM) 60% (inactive); under setting [1], 21%.
On the same counts, the results for `COc1ccc(C2CC(c3ccccc3)=NN2C(=O)CSc2nccc(=O)[nH]2)cc1` (configuration not stated) are 33% (inactive) and 37%.
For the compound `COc1ccc(N2C(=O)c3ccccc3NC2c2ccc(OC)c(COc3ccccn3)c2)cc1` (configuration not stated), the inhibition (at 10 µM) was 40% (inactive) and the inhibition under setting [1] was 9%.
On the same counts, the results for `Nc1ccc2nc3n(c(=O)c2c1)CCC3` are 49% (inactive) and 9%.
For `C[C@@H]1O[C@@H](Oc2c(-c3cc(O)c(O)c(O)c3)oc3cc(O)cc(O)c3c2=O)[C@H](O)[C@H](O)[C@H]1O`, in that order: 31% (inactive) and 30%.
`C=CCn1c(SCC(=O)NC(=O)NCc2ccco2)nc2sc(CC)cc2c1=O`: the inhibition is 33% (inactive) (at 10 µM) and 10% under setting [1].
On the same counts, the results for `O=Cc1ccc2oc3nc4n(c(=O)c3c(=O)c2c1)CCCS4` are 15% (inactive) and 2%.
On to `O=C(Nc1ccc2c(c1)nc1n2CCSC1)c1ccco1`, for which the inhibition by setting is: (at 10 µM) 57% (inactive); under setting [1], 31%.
Turning to `CCOC(=O)C1=C(O)/C(=C\c2ccc(CNC(=O)C(=O)Nc3ccccc3)o2)N=C1C`, the inhibition is, setting by setting: (at 10 µM) 20% (inactive); under setting [1], 61%.
On the same counts, the results for `Cc1oc2cc(O)ccc2c(=O)c1Oc1ccccc1` are 22% (inactive) and 37%.
In the case of `Cc1ccc(S(=O)(=O)NCCn2c(C)cc3ccccc32)cc1`, the inhibition was 23% (inactive) (at 10 µM) and 18% under setting [1].
For `O=c1oc2ccccc2n1CCn1c2ccccc2c2nc3ccccc3nc21`, in that order: 70% (inactive) and 18%.
For `CCOC(=O)C1CCCN(C(=O)c2cc3ncc(Br)cn3n2)C1` (configuration not stated), in that order: 0% (inactive) and 26%.
For `Cc1ccc(N=Cc2ccc(O)cc2O)cc1F`, in that order: 34% (inactive) and 15%.
With `Oc1ccc(-c2cn3c(n2)SCC3)cc1`, the inhibition (at 10 µM) is 64% (inactive) and the inhibition under setting [1] was 10%.
`Oc1cccc(-c2nc3ccc4ccccc4c3c3c2CCC3)c1`: the inhibition is, setting by setting: (at 10 µM) 39% (inactive); under setting [1], 21%.
On to `COc1ccc(OC)c(N2C(=O)[C@@H]3C(c4ccccc4Cl)=NO[C@@H]3C2=O)c1`, for which the inhibition (at 10 µM) is 52% (inactive) and the inhibition under setting [1] was 30%.
Take `Cc1cc(C2(c3ccc(O)c(C)c3)OC(=O)c3ccccc32)ccc1O`: the inhibition reads like this: (at 10 µM) 73% (active); under setting [1], 29%.
`C[C@]12CC[C@@H]3c4ccc(O)cc4[C@@H](O)C[C@H]3[C@@H]1CC[C@@H]2O`: the inhibition runs as follows: (at 10 µM) 74% (active); under setting [1], 56%.
`COc1cc(C2C(C#N)=C(N)Oc3cc(C)oc(=O)c32)cc2c1OCO2` (configuration not stated): the inhibition runs as follows: (at 10 µM) 32% (inactive); under setting [1], 46%.
For `CCOc1ccc(Nc2oc(-c3ccccc3Cl)nc2C#N)cc1`, in that order: 25% (inactive) and 43%.
On the same counts, the results for `CCC1(CC)NC(=O)N(CC(=O)Nc2sc3c(c2C(N)=O)CCC3)C1=O` are 16% (inactive) and 5%.
For `COc1ccc(OC)c(/C=N/c2oc(-c3ccco3)c(-c3ccco3)c2C#N)c1`, in that order: 31% (inactive) and 31%.
For `O=C(CNc1ccccc1)N/N=C/c1cn(-c2ccccc2)nc1-c1ccccc1`, the inhibition reads like this: (at 10 µM) 53% (inactive); under setting [1], 48%.
On the same counts, the results for `CC(C)(C)OC(=O)N1CCN(c2ccc(NC(=O)Cn3nnc(-c4ccccc4)n3)cc2)CC1` are 64% (inactive) and 6%.
On the same counts, the results for `CCCNCC1COc2ccccc2O1` (configuration not stated) are 51% (inactive) and 41%.
Turning to `N#Cc1ccc(-c2cccnc2)nc1SCC(=O)Nc1sc2c(c1C#N)CCC2`, the inhibition runs as follows: (at 10 µM) 0% (inactive); under setting [1], 10%.
For `O=C(O)C1Nc2c(O)cc(Cl)c([N+](=O)[O-])c2C2C=CCC12` (configuration not stated), in that order: 31% (inactive) and 18%.
For `N#CC1=C(N)OC2=C(CCC/C2=C/c2ccoc2)C1c1ccoc1` (configuration not stated), in that order: 20% (inactive) and 34%.
On the same counts, the results for `NC(=O)c1c(NC(=O)c2cccs2)sc2c1CCCCCC2` are 54% (inactive) and 42%.
With `CCOc1ccc2nc(NC(=O)CCC(=O)c3cccs3)sc2c1`, the inhibition is 29% (inactive) (at 10 µM) and 33% under setting [1].
As to `COC(=O)c1ccc(C2Nc3ccc(/C(C)=N/NC(=O)C(OC)c4ccccc4)cc3C3C=CCC32)cc1` (configuration not stated), the inhibition is 22% (inactive) (at 10 µM) and 40% under setting [1].
For `Cc1ccc2c(c1)c(=O)c1c3n2CCN(C(=O)CCl)C3CC1` (configuration not stated), in that order: 37% (inactive) and 33%.
On the same counts, the results for `COc1ccc(-c2nnc(SCC(=O)c3cc(C)n(Cc4cccs4)c3C)o2)cc1` are 27% (inactive) and 1%.
For `O=C(NCc1ccco1)c1cc2c(s1)CSC2`, in that order: 32% (inactive) and 12%.
On to `O=C(c1cccs1)N1N=C(c2ccccc2)CC1c1ccc(O)cc1` (configuration not stated), for which the inhibition (at 10 µM) was 69% (inactive) and the inhibition under setting [1] amounted to 23%.
For `COc1ccc(C(=O)N/N=C(\C)c2ccc3c(c2)C2C=CCC2C(c2ccccc2)N3)cc1` (configuration not stated), in that order: 67% (active) and 66%.
Regarding `CCc1ccc(NC(=O)c2noc3c2CCC3)cc1`, the inhibition is 8% (inactive) (at 10 µM) and 22% under setting [1].
In the case of `C/C(N)=C(/C#N)C(=O)CSc1nnnn1-c1ccc(C)cc1`, the inhibition is, setting by setting: (at 10 µM) 27% (inactive); under setting [1], 57%.
With `Cc1ccc(Cn2c(NC(=O)c3ccco3)nc3ccccc32)cc1`, the inhibition by setting is: (at 10 µM) 10% (inactive); under setting [1], 19%.
For `COc1ccc2cc3c(N)nn(C(=O)Cc4ccc(Cl)cc4)c3nc2c1`, in that order: 37% (inactive) and 12%.
On the same counts, the results for `Cc1ccc(S(=O)(=O)Cc2ccc(C(=O)O)o2)cc1` are 54% (inactive) and 27%.
On the same counts, the results for `CN(C)CC(=O)N1c2ccccc2CCc2ccc(NC(=O)c3ccc(N)cc3)cc21` are 39% (inactive) and 62%.
For the compound `O=C(Nc1cnn(C23CC4CC(CC(C4)C2)C3)c1)c1cnn2c(C(F)(F)F)cc(-c3ccco3)nc12`, the inhibition reads like this: (at 10 µM) 26% (inactive); under setting [1], 20%.
As for `COc1cccc(-c2nnc(NC(=O)Cc3cccs3)s2)c1`, the inhibition by setting is: (at 10 µM) 30% (inactive); under setting [1], 47%.
For `O=C1NC(c2ccc(Br)cc2)Nc2sc3c(c21)CCC3` (configuration not stated), in that order: 54% (inactive) and 50%.
As for `O=C(O)C1Nc2c(O)cccc2C2C=CCC12` (configuration not stated), the inhibition is 0% (inactive) (at 10 µM) and 4% under setting [1].
For `O=C(COC(=O)CC1CCCC1)Nc1cc2c(cc1Cl)C(=O)c1ccccc1C2=O`, in that order: 47% (inactive) and 15%.
As to `Cc1oc2c(C)c(O)ccc2c(=O)c1-c1ccc2ccccc2n1`, the inhibition is 15% (inactive) (at 10 µM) and 54% under setting [1].
On the same counts, the results for `Cc1cc(NC(=O)CSc2cn(CCNC(=O)c3ccc(Cl)cc3)c3ccccc23)no1` are 11% (inactive) and 31%.
For `COc1cc(/C=C2\OC(=O)c3c(OC)cccc32)ccc1O`, in that order: 55% (inactive) and 28%.
In the case of `CN=c1scc(C)n1/N=C/c1ccc(O)cc1O`, the inhibition is 58% (inactive) (at 10 µM) and 6% under setting [1].
For `Oc1ccc(-c2nc(-c3ccc(O)c(O)c3)cs2)cc1`, in that order: 55% (inactive) and 54%.
For `O=C(Nc1ccc2oc(-c3ccc4ccccc4c3)nc2c1)c1cccs1`, in that order: 42% (inactive) and 36%.
On the same counts, the results for `Nc1ccc(/C=C/C(=O)c2ccco2)cc1` are 0% (inactive) and 37%.
In the case of `COC(=O)c1ccc2c(=O)n(CC3CCCO3)c(SCC(=O)Nc3ccccc3Cl)nc2c1` (configuration not stated), the inhibition runs as follows: (at 10 µM) 65% (inactive); under setting [1], 4%.
For `CCN(CC)CCCNC(=O)c1nn(-c2ccccc2OC)c(=O)c2ccccc12`, in that order: 40% (inactive) and 19%.
For `Oc1ccccc1-c1nnc(SCCN2CCOCC2)n1Cc1ccccc1`, in that order: 32% (inactive) and 41%.
On the same counts, the results for `COc1cc(C=C(c2nc3ccccc3s2)c2nc3ccccc3s2)ccc1O` are 31% (inactive) and 57%.
`O=C(Cc1cn2ccsc2n1)OCc1nc2ccccc2s1`: the inhibition is 58% (inactive) (at 10 µM) and 24% under setting [1].
On the same counts, the results for `COc1cc(C(Nc2ccccn2)c2ccc3ccc(C)nc3c2O)cc(OC)c1O` (configuration not stated) are 0% (inactive) and 20%.
Regarding `c1coc(-c2nnc3sc(Cc4cccs4)nn23)c1`, the inhibition (at 10 µM) is 5% (inactive) and the inhibition under setting [1] amounted to 53%.
As to `Cc1nc2ccc(C(=O)O)cc2[nH]1`, the inhibition by setting is: (at 10 µM) 31% (inactive); under setting [1], 47%.
For `O=c1c(OC2OC(CO)C(O)C(O)C2O)c(-c2ccc(O)c(O)c2)oc2cc(O)cc(O)c12` (configuration not stated), in that order: 36% (inactive) and 46%.
On the same counts, the results for `c1coc(-c2nn3c(-c4ccco4)nnc3s2)c1` are 37% (inactive) and 28%.
For `Cc1noc(C)c1COC(=O)c1cc2c3ccccc3n(C)c2s1`, in that order: 59% (inactive) and 4%.
Take `O=C(Nc1cccc(-c2cn3cccnc3n2)c1)c1ccc2c(c1)OCO2`: the inhibition is 26% (inactive) (at 10 µM) and 48% under setting [1].
For the compound `NNc1nc2sc3c(c2c(=O)[nH]1)CCc1ccccc1-3`, the inhibition (at 10 µM) is 23% (inactive) and the inhibition under setting [1] came out at 37%.
On the same counts, the results for `CC(=O)c1cccc(NC(=O)Cc2cccs2)c1` are 11% (inactive) and 23%.
For `O=C(COC(=O)CCC(=O)c1cccs1)NCc1ccco1`, in that order: 54% (inactive) and 12%.
For `Nc1ccc(-c2cc(-c3cccc(N)c3)nc(-c3ccccc3)n2)cc1`, in that order: 39% (inactive) and 27%.
For the compound `CSc1nc2c(c(=O)[nH]1)C(c1cccs1)C1=C(CCCC1=O)N2` (configuration not stated), the inhibition is 71% (active) (at 10 µM) and 33% under setting [1].
In the case of `O=c1oc2ccccc2cc1-c1ccc(O)cc1`, the inhibition was 58% (inactive) (at 10 µM) and 3% under setting [1].
On the same counts, the results for `Cc1nnc(SCC(=O)NC(=O)NCc2ccco2)n1Cc1ccccc1` are 71% (active) and 53%.
On the same counts, the results for `COc1ccc(C2CC(=O)Nc3ccccc3S2(=O)=O)cc1OC` (configuration not stated) are 5% (inactive) and 20%.
